The results in this text go back to the supplement of paper PMC10121225.

Structures can show the parent of a compound that is named as a salt.
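Also: immunostained co-cultures imaged by high-content microscopy, Z-score per plate against mean and SD of 0.1% DMSO wells, compounds added on differentiation day 18, analysed day 21.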

For the test, the system named is hN + hpA co-culture (H1 iNGN2 human neurons + human primary astrocytes). Description: presynaptic density (SYNAPSIN1 puncta per MAP2 neurite area), Z-score vs DMSO controls; higher = more presynaptic puncta (synapse-promoting). To be noted: 3 µM; 72 h.
Regarding `O=C(O)CNC(=O)c1c(O)c2ccccc2n(Cc2ccccc2)c1=O`, the “presynaptic density (Z-score)” value amounted to 0.0398.
Turning to `CN1CCCCC1Cn1cc(C(=O)c2cc([N+](=O)[O-])ccc2I)c2ccccc21` (centres undefined), the “presynaptic density (Z-score)” value was -0.667.
Next, `C[C@](O)(COc1ccc(C#N)cc1)C(=O)Nc1ccc(C#N)c(C(F)(F)F)c1`: -0.892; `Cc1cc2c(C(C)C)c(O)c(O)c(C=O)c2c(O)c1-c1c(C)cc2c(C(C)C)c(O)c(O)c(C=O)c2c1O`: -4.31; `CCC(COC(=O)c1cc(OC)c(OC)c(OC)c1)(c1ccccc1)N(C)C` (centres undefined): 0.31.
With `C[C@@]12N[C@@H](Cc3ccccc31)c1ccccc12` [(-)-MK 801 maleate], the “presynaptic density (Z-score)” value was -0.122.
With `CN1CCc2cc3c(cc2C1C1OC(=O)c2c1ccc1c2OCO1)OCO3` (single isomer, unassigned; (+)) [(+)-Bicuculline] the figure was -0.322.
With `O=C1CC[C@@]2(O)[C@H]3Cc4ccc(O)c5c4[C@@]2(CCN3CC2CC2)[C@H]1O5` [Naltrexone HCl] the figure was 1.84; with `O=c1[nH]c2ccc(Cl)cc2c(N[C@@H]2CN3CCC2CC3)c1-c1nc2ccccc2[nH]1`, -2.58.
With `Cc1cc(SCc2sc(-c3ccc(C(F)(F)F)c(F)c3)nc2C)ccc1OCC(=O)O` the figure was 0.227; with `CCN(CC)C(=O)c1ccc(C2=CC3(CCNCC3)Oc3cccc(O)c32)cc1`, -0.78.
Take `COc1ccc(C(=O)N2CCCC2=O)cc1` [Aniracetam]: the “presynaptic density (Z-score)” value came out at 0.286.
`C=C1C[C@@H]2[C@H](CC[C@]3(C)C(=O)CC[C@@H]23)[C@@]2(C)C=CC(=O)C=C12` [Exemestane]: the “presynaptic density (Z-score)” value worked out at 0.646.
Turning to `CC(=O)O[C@H]1C[C@@H]2CC[C@@H]3[C@H](CC[C@@]4(C)[C@H]3C[C@H]([N+]3(C)CCCCC3)[C@@H]4OC(C)=O)[C@@]2(C)C[C@@H]1[N+]1(C)CCCCC1` [Pancuronium dibromide], the “presynaptic density (Z-score)” value was -0.361.
`O=C(O[C@H]1C[C@H]2CC[C@@H](C1)[N+]21CCCC1)C(O)(c1ccccc1)c1ccccc1` [Trospium chloride]: the “presynaptic density (Z-score)” value is -0.748.
Next, `C[C@@H]1O[C@@H](O[C@H]2C[C@@H](O)[C@]3(CO)[C@H]4[C@H](O)C[C@]5(C)[C@@H](C6=CC(=O)OC6)CC[C@]5(O)[C@@H]4CC[C@]3(O)C2)[C@H](O)[C@H](O)[C@H]1O` [Ouabain]: -1.54; `CCc1c(C(=O)C(N)=O)c2c(OCC(=O)O)cccc2n1Cc1ccccc1`: 0.584; `N[C@@H]1C[C@H]1c1ccccc1` [Tranylcypromine (2-PCPA) HCl]: 0.259.
With `O=[N+]([O-])C=Cc1ccc2c(c1)OCO2` [MNS (3,4-Methylenedioxy-Œ≤-nitrostyrene] the figure was -0.543.
Consider `Cc1sc2c(c1C)C(c1ccc(Cl)cc1)=N[C@@H](CC(=O)OC(C)(C)C)c1nnc(C)n1-2`, for which the “presynaptic density (Z-score)” value turned out to be 2.8.
`Cn1cc(C2=C(c3cn(C4CCN(Cc5ccccn5)CC4)c4ccccc34)C(=O)NC2=O)c2ccccc21` [Enzastaurin]: the “presynaptic density (Z-score)” value stood at 0.0046.
Next, `CCCN1CCO[C@@H]2c3cc(O)ccc3OC[C@H]21`: 0.0588.
Next, `CC[C@@H]1/C=C/C=C/C[C@H](C)[C@H](O)[C@](C)(O)C(=O)[C@H](C)[C@@H](O)[C@H](C)C(=O)[C@H](C)[C@@H](O)[C@H](C)/C=C/C(=O)O[C@H]2[C@@H](C)[C@@H](CC1)O[C@@]1(CC[C@@H](C)[C@@H](C[C@H](C)O)O1)[C@@H]2C` [Oligomycin A]: -1.28; `CCOC(=O)c1cncn1[C@H](C)c1ccccc1` [Etomidate]: 0.377.
